Screening data from PubChem.
PLCg1 inh: inhibitors of human phospholipase C gamma1; purified PLC-gamma1, fluorogenic substrate, fluorescence; 370,000 compounds, 0.84% hits; AID 720700; P19174; inhibition, % at 12.2 µM; in the data active means inhibition above about 9.5%
ADAM10 inh: inhibitors of human ADAM10. AID 720582. inhibition, % at 7 µM. 370,000 compounds, 0.62% hits. O14672. recombinant ADAM10, EDANS/DABCYL FRET peptide cleavage, 3 h;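 active means inhibition above a per-campaign cutoff equal to the mean of compounds falling between control-based bounds plus 3 SD, cut at about 20% in these data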
ADAM17 inh: inhibits human ADAM17. recombinant ADAM17, EDANS/DABCYL FRET peptide cleavage. inhibition, % at 6.95 µM. 370,000 compounds, 0.83% hits. AID 720648;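 active means inhibition above the mean of compounds lying between control limits plus 3 SD, set per campaign, cut at about 8.5% in these data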
KLK7 zymogen act: activates the human kallikrein-7 zymogen; P49862; 370,000 compounds, 0.9% hits; activation, % at 7 µM; purified proKLK7, EDANS-DABCYL substrate fluorescence; 100% is mature enzyme control, 0% vehicle;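 active means activation above the mean of all tested compounds plus 3 SD, computed per campaign excluding outliers beyond control limits, cut at about 13% in these data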
Target sequence (P49862 whole entry, looked up): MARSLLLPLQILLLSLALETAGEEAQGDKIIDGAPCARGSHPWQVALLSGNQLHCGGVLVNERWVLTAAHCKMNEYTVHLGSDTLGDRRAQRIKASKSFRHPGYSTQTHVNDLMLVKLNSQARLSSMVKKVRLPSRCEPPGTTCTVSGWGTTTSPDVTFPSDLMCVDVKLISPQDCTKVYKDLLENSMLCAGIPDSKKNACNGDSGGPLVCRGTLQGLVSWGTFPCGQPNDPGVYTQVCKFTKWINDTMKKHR
PLCb3 inh: blocks human PLC-beta3 enzyme activity; 370,000 compounds, 0.18% hits; inhibition, % at 12.2 µM; AID 720704; Purified PLC-beta3, fluorogenic substrate, fluorescence; in the data active means inhibition above about 11%
proKLK7 act conf: confirmation of human kallikrein-7 zymogen activators; 3,200 compounds, 68% hits; shares compounds with KLK7 zymogen act; activation, % at 7 µM; purified proKLK7, EDANS-DABCYL substrate fluorescence; scaled: vehicle 0, mature enzyme 100;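 active means activation, as change over the incubation, above the mean of all tested compounds plus 3 SD, cut at about 13% in these data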
EDANS interfere: optically interferes with EDANS-DABCYL signal, flagging KLK7 hits. shares compounds with KLK7 zymogen act. EDANS-DABCYL substrate fluorescence interference, no enzyme, 4 h; solvent 0%, active enzyme control 100%. activation, % at 7 µM. 3,200 compounds, 80% hits. AID 686952;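 active means activation above the all-compound mean plus 3 SD, ignoring values outside control-based bounds, cut at about 4.8% in these data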;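 further: value is the 4 h activation minus the activation read at time zero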
K7 EDANS ctr: EDANS fluorescence interference in dose response, no enzyme; 250 compounds, 20% hits; EC50, µM; EDANS-DABCYL peptide fluorescence interference; AID 720493; shares compounds with KLK7 zymogen act;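 active means compounds that raise the fluorescence signal in this interference counterscreen, with EC50 at or below 10 µM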;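 further: intact quenched peptide substrate alone read at 355 nm excitation and 520 nm emission; signal is fluorescence gain from T0 to T4 after four hours at room temperature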
Large screens that a line does not name were inactive (follow-up assays come after a bar, where shown); ! = not active in a repeat. A selection: hits, their analogues and other compounds. The true share with any hit is near 2.9%.

CCc1cc2c(=O)c(Oc3ccccc3F)c(C)oc2c(CN(C)C)c1O	KLK7 zymogen act 63 | proKLK7 act conf 72 | EDANS interfere 74
Nc1nc2cc3c(cc2cc1C(=O)NCc1cccnc1)OCO3	KLK7 zymogen act 18 | proKLK7 act conf 30 | EDANS interfere 36
C[C@]12c3[nH]c4cc(-c5ccco5)ccc4c3CCN1C(=O)[C@@H](CC(=O)NCCN1CCOCC1)C[C@@H]2C(=O)N1CCOCC1	KLK7 zymogen act 52 | proKLK7 act conf 35 | EDANS interfere 51
Cc1cc(C)c2cc3c(ccn3C3OC[C@H](O)[C@H](O)[C@H]3O)cc2n1 (stereo partly drawn)	KLK7 zymogen act 23 | proKLK7 act conf 48 | EDANS interfere 47
Cc1cc(-c2ccccc2)c2ccc(NC(=O)C(C)(C)C)nc2n1	KLK7 zymogen act 33 | proKLK7 act conf inactive | EDANS interfere inactive
FC(F)(F)c1ccc2c(c1)N1CCCC1CN2 (stereo not drawn)	none
COCCCn1c(C(=O)N2CCOCC2)cc2c(=O)n3ccccc3nc21	KLK7 zymogen act 47 | proKLK7 act conf 72 | EDANS interfere 80
COc1ccc(CC(=O)NNC(=S)Nc2ccccc2)cc1Br	none
COc1ccc(-c2cn3cccnc3n2)cc1F	KLK7 zymogen act 64.3 | proKLK7 act conf 77.7 | EDANS interfere 82.5
Oc1ccc(C=Nc2ccccc2-c2nc3ccccc3[nH]2)cc1	KLK7 zymogen act 81 | proKLK7 act conf 30 | EDANS interfere 29
COC(=O)C1=CN(C)C=C(C(=O)OC)C1c1ccsc1	KLK7 zymogen act 33 | proKLK7 act conf 16 | EDANS interfere 24
CCOc1ccc2nc(NC(=O)C3CCCN(S(=O)(=O)c4cccc5nonc45)C3)sc2c1 (stereo not drawn)	none
O=C(Cc1noc2ccccc12)Nc1ccc(Cl)cc1	none
CCn1c(Cc2cccs2)nnc1SCC(=O)Nc1cccc2ccccc12	none
Nc1nc(Cl)nc2c1ncn2C1OCC(O)C(O)C1O (stereo not drawn)	none
CN(C)c1nc(N)c2nccnc2n1	KLK7 zymogen act 21.4 | proKLK7 act conf inactive | EDANS interfere inactive
COCCNC(=O)c1cc2c(=O)n3cccc(C)c3nc2n1C	none
COc1ccc(C2=NN(C(N)=S)C(c3ccco3)C2)cc1 (stereo not drawn)	none
COc1ccc(C(=O)NC(=S)Nc2ccccc2N2CCOCC2)cc1Br	none
O=C(CSc1nc2ccccc2s1)Nc1ccc(Cl)c(C(=O)O)c1	none
Cc1ccc(C2=CC(c3ccc(C)cc3)n3ncnc3N2)cc1 (stereo not drawn)	KLK7 zymogen act 32.0 | proKLK7 act conf inactive | EDANS interfere inactive
CCOC(=O)CC(=O)CSc1nc(-c2cccnc2)ccc1C#N	KLK7 zymogen act 84 | proKLK7 act conf 286 | EDANS interfere 286
COc1ccc(-c2coc3c(CN4CCCCC4C)c(O)ccc3c2=O)cc1 (stereo not drawn)	KLK7 zymogen act 45.7 | proKLK7 act conf 69.4 | EDANS interfere 57.8
CC[C@H](C)[C@H](NC(=O)CNC(=O)COc1cc2c(c3oc(=O)cc(C)c13)CCC(C)(C)O2)C(=O)O	KLK7 zymogen act 50 | proKLK7 act conf inactive | EDANS interfere inactive
CCOC(=O)N(C)[C@H]1C[C@H]2c3[nH]c4ccccc4c3CCN2C(=O)[C@H]1[C@H](C)O	KLK7 zymogen act 50 | proKLK7 act conf inactive | EDANS interfere 5.9
Cc1ccc(N(CC(=O)Nc2ccc3c(c2)OCCO3)S(=O)(=O)c2c(C)noc2C)cc1	none
COc1ccc(C=Nn2c(-c3ccccc3F)n[nH]c2=S)cc1OCc1ccccc1	none
CCNC(=O)Nc1ccc2c(c1)c(=O)n(C)n2Cc1ccc(Cl)cc1	KLK7 zymogen act 27.7 | proKLK7 act conf 16.1 | EDANS interfere 26.1
CCCc1cc(=O)oc2c3c(cc(OCC(=O)NCCCn4ccnc4)c12)OC(C)(C)CC3	KLK7 zymogen act 17.2 | proKLK7 act conf inactive | EDANS interfere inactive
C[n+]1c2cc(N)ccc2cc2ccc(N)cc21	KLK7 zymogen act 34! | proKLK7 act conf 56 | EDANS interfere 59
COc1ccc(C2C3=C(CCCC3=O)Nc3nc(C(F)(F)F)nn32)cc1OC (stereo not drawn)	KLK7 zymogen act 15 | proKLK7 act conf 43 | EDANS interfere 58
O=C(COc1coc(CN2CCN(c3ccccc3F)CC2)cc1=O)NC1CCCC1	none
CN(C(=O)COc1ccc([N+](=O)[O-])cc1)C1CCS(=O)(=O)C1 (stereo not drawn)	none
C[C@H]1C2CC(OC(=O)Nc3ccc(F)cc3)C(C2)[C@H]2CCCCN21 (stereo partly drawn)	none
O=C(Nc1ccccc1C(F)(F)F)OCCN1C(=O)CCC12CCC(c1ccccc1)CC2 (stereo not drawn)	none
O=C(COC(=O)CCSc1ccccc1)Nc1cc(F)ccc1F	none
CC1CN(Cc2cc(=O)oc3cc(O)ccc23)CC(C)O1 (stereo not drawn)	KLK7 zymogen act 45.8 | proKLK7 act conf 66.6 | EDANS interfere 67.1
Cc1ccccc1CC(=O)Nc1cccnc1	none
COc1cc2ccc(=O)oc2c(O[C@@H]2O[C@H](CO)[C@@H](O)[C@H](O)[C@H]2O)c1O	KLK7 zymogen act 68 | proKLK7 act conf 69 | EDANS interfere 67
Cc1ccc(Cn2nnc3c2-c2ccccc2S(=O)(=O)N(C(C)(C)C)C3)cc1	none
CCOC(=O)C(NC(=O)c1ccc(OC)cc1)(N1CCOCC1)C(F)(F)F (stereo not drawn)	none
Cc1noc(C)c1C(=O)OCC(=O)Nc1ccccc1SCC#N	none
O=C1c2ccccc2NC(c2ccc(F)cc2)N1Cc1ccco1 (stereo not drawn)	KLK7 zymogen act 14.6 | proKLK7 act conf inactive | EDANS interfere 19.3
C=CCN1[C@H](CC(C)C)COc2cccc(N3CCSCC3)c2S1(=O)=O	none
CCCCc1cc(=O)oc2cc(C)cc(OC(C)C(=O)O)c12 (stereo not drawn)	KLK7 zymogen act 19.8 | proKLK7 act conf 31.4 | EDANS interfere 33.2
C[C@H]1[C@@H](c2ccccc2)Oc2c(Cl)cccc2S(=O)(=O)N1C	none
COc1cccc2sc3cc(NCc4ccc5c(c4)OCO5)ccc3c(=O)c12	KLK7 zymogen act 41.7 | proKLK7 act conf 47.1 | EDANS interfere 45.5
COC(=O)C1CN(Cc2cn(CCOC(C)=O)nn2)CCS(=O)(=O)N1Cc1ccc(F)cc1 (stereo not drawn)	none
COc1ccc(OC)c(/C=N/NC(=O)C(=O)N2CCCC2)c1	KLK7 zymogen act 59 | proKLK7 act conf 48 | EDANS interfere 46
Nc1ncnc2c1ncn2[C@@H]1O[C@H](C(=O)N[C@@H](CCc2ccccc2)C(=O)N2CCN(C(=O)N3CCCCC3)CC2)[C@@H](O)[C@H]1O	none
O=[N+]([O-])c1ccc(CN2CC(N3CCN(CC4CC4)CC3)CS2(=O)=O)cc1 (stereo not drawn)	none
